Pf growth 96h = inhibits malaria parasite growth, 96 h; P. falciparum luciferase reporter growth, 96 h; Potency, µM (doses to about 28.7 µM), most hits filed as inhibitors; 320,000 compounds, 6.9% hits; AID 504834
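P. falciparum expressing integrated firefly luciferase, in erythrocytes at 2% hematocrit, 0.05% parasitemia, incubated with compounds 96 h at 37 C, 5% CO2. Growth inhibition read as loss of luminescence; two-generation exposure targets delayed-death apicoplast inhibitors.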
AMA1 RON2 block = disrupts binding of P. falciparum AMA1 to RON2; AlphaScreen AMA1-biotinylated RON2 peptide binding; Potency, µM (titrated, usually from 58.2 µM), actives largely listed as inhibitors; 360,000 compounds, 0.2% hits; AID 720542; further: nearly all actives have a fitted effect of over 45% in size
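AMA1 (3D7) with his tag at 25 nM final met compounds first, then biotinylated RON2 peptide at 25 nM; detection used donor plus acceptor beads, 10 µg/mL apiece, read by AlphaScreen after 30 min at room temperature.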
NS1 inh = blocks influenza NS1 protein function. 270,000 compounds, 0.4% hits. Potency, µM (top dose mostly 46.1 µM); calls by dose curve; further: actives are rising curves; nearly all actives have a fitted effect of over 50% in size
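Read-out: OD600 growth recovery of NS1-expressing budding yeast. Cells grown overnight at 30C in -URA glucose medium, washed, resuspended and diluted 1:100 in 2% galactose assay medium, pH 6.0. Same strain lacking NS1 served as positive control.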
Pf growth 48h = P. falciparum growth inhibition at 48 hours (one generation). Potency, µM (top dose mostly 28.7 µM), most hits filed as inhibitors. 310,000 compounds, 5.9% hits. P. falciparum luciferase growth in erythrocytes, 48 h. AID 504832
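Growth was read as firefly luciferase luminescence after a 48 h, 37 C, 5% CO2 exposure of compounds to reporter-bearing P. falciparum cultures (0.1% parasitemia, 2% hematocrit final) in Albumax-supplemented RPMI 1640.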
HCV inhibitor = inhibitors of hepatitis C virus infection | Huh7.5.1 HCVcc-Cre infection, luciferase reporter, 44 h | Potency, µM (top dose mostly 41.8 µM), hits mostly inhibitors | 340,000 compounds, 3.4% hits | AID 651820
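Seed cells (1,000/well) for 4 h; treat with compound and infect with HCVcc-Cre, moi about 0.5. Incubate 44 h, then detect luciferase activity.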
SARS PLP yeast = SARS-CoV PLP inhibition in yeast; AID 485353; S. cerevisiae expressing SARS-CoV PLpro, growth rescue; Potency, µM (top dose mostly 32.9 µM), hits mostly activators; 330,000 compounds, 0.19% hits; calls by dose curve; further: nearly all actives have a fitted effect of over 55% in size
Hits are given with their value. Rows were chosen to be rich in hits. Some 12% of all compounds tested hit in one or more screens of this group. Unless noted, the call rests on the fitted dose curve; in most records, active means well fitted curve in the direction sought with a large enough effect; inconclusive means small, poorly fitted or top-dose-only effect, or another doubt; inactive means no such curve, though single readings can be large; an effect the other way counts as inactive or inconclusive.

CCOc1ccccc1NC(=O)/C=C/C(N)=O was read as Pf growth 96h inactive, AMA1 RON2 block inactive, NS1 inh inactive, HCV inhibitor inactive and SARS PLP yeast inactive.
For O=C(Oc1c(Cl)cc(Cl)c2ccccc12)N1CCCCC1 the results were Pf growth 96h 12µM, AMA1 RON2 block inactive, NS1 inh inactive, HCV inhibitor inconclusive and SARS PLP yeast inactive.
For O=C(c1ccc(NS(=O)(=O)c2cccc(F)c2)cc1)N1CCCC1 the results were Pf growth 96h inactive, AMA1 RON2 block inactive, NS1 inh inactive, Pf growth 48h inactive, HCV inhibitor inactive and SARS PLP yeast inactive.
CCN(CC(=O)Nc1ccc(NC(C)=O)cc1)C(=O)c1oc2c(ccc3ccccc32)c1C was read as Pf growth 96h 12µM, AMA1 RON2 block inactive, Pf growth 48h inconclusive, HCV inhibitor inactive and SARS PLP yeast inactive.
`CC1(C)Oc2ccc(C(=O)NC3CCCCC3)cc2N(CC#N)C1=O` gave Pf growth 96h inconclusive, AMA1 RON2 block inactive, NS1 inh inactive, Pf growth 48h inconclusive, HCV inhibitor inactive and SARS PLP yeast inactive.
Nc1cc(=O)nc(SCC(=O)Nc2ccccc2)n1-c1ccccc1 was read as Pf growth 96h 1.9µM, AMA1 RON2 block inactive, NS1 inh inactive, Pf growth 48h inactive, HCV inhibitor inactive and SARS PLP yeast inactive.
COc1cc2ncnc(NCCc3ccccc3)c2cc1OC was read as Pf growth 96h inconclusive, AMA1 RON2 block inactive, NS1 inh inactive, Pf growth 48h 10µM, HCV inhibitor 11µM and SARS PLP yeast inactive.
CCc1ccc(NC2=NCC(=O)N2Cc2ccc3c(c2)OCO3)cc1 was read as Pf growth 96h 9.3µM, AMA1 RON2 block inactive, NS1 inh inactive, Pf growth 48h inactive, HCV inhibitor inactive and SARS PLP yeast inactive.
`CC(=O)c1ccc(Nc2cc(C)nc3ccc(C)cc23)cc1` gave Pf growth 96h inactive, AMA1 RON2 block inactive, NS1 inh inactive, Pf growth 48h 3.7µM, HCV inhibitor inconclusive and SARS PLP yeast inactive.
For CCOc1ccccc1CNC(=O)CCc1cn(CC)c2ccccc12 the results were Pf growth 96h inactive, AMA1 RON2 block inactive, NS1 inh inactive, Pf growth 48h 15µM, HCV inhibitor inconclusive and SARS PLP yeast inactive.
For CCN1CCN(C(=O)C2CCC(=O)N(Cc3cccc(C(F)(F)F)c3)C2)CC1 (configuration not stated) the results were Pf growth 96h inconclusive, AMA1 RON2 block inactive, NS1 inh inactive, Pf growth 48h inactive, HCV inhibitor inactive and SARS PLP yeast inactive.
`O=C(NCc1ccccc1)c1cc2ccccc2oc1=O` gave Pf growth 96h inactive, AMA1 RON2 block inactive, NS1 inh inactive, Pf growth 48h inactive, HCV inhibitor inactive and SARS PLP yeast inactive.
For Nc1cc(OCC(F)(F)F)cc([N+](=O)[O-])c1 the results were Pf growth 96h inactive, AMA1 RON2 block inactive, NS1 inh inactive, Pf growth 48h inactive, HCV inhibitor inactive and SARS PLP yeast inactive.
For Cc1ccc(NC(=S)N2CCCCC2CO)cc1C (configuration not stated) the results were Pf growth 96h inactive, AMA1 RON2 block inactive, NS1 inh inactive, Pf growth 48h inactive, HCV inhibitor inactive and SARS PLP yeast inactive.
COCCn1c(N)c(N(Cc2ccccc2)C(=O)Cc2c(Cl)cccc2Cl)c(=O)[nH]c1=O was read as Pf growth 96h inactive, AMA1 RON2 block inactive, Pf growth 48h inactive, HCV inhibitor inactive and SARS PLP yeast inactive.
Screening CC(NC(=O)c1ccc(C(C)(C)C)cc1)C(c1cccs1)N1CCOCC1 (configuration not stated) returned Pf growth 96h 11.7µM, AMA1 RON2 block inactive, NS1 inh inactive, Pf growth 48h 13.1µM, HCV inhibitor inactive and SARS PLP yeast inactive.
Screening COc1cc2c(cc1OC)CN(C(=O)c1nn(Cc3ccccc3)c(=O)c3ccccc13)CC2 returned Pf growth 96h inconclusive, AMA1 RON2 block inactive, Pf growth 48h 10.4µM, HCV inhibitor 10µM and SARS PLP yeast inactive.
`O=C(NCc1ccccc1)C1(CC2CC(c3ccccc3)=NO2)CCNCC1` (configuration not stated) gave Pf growth 96h inconclusive, AMA1 RON2 block inactive, Pf growth 48h 12µM, HCV inhibitor inconclusive and SARS PLP yeast inactive.
Screening CCn1c(SCC(=O)Nc2ccc(OC)cc2OC)nc2nc3c(cc2c1=O)COC(C)(C)C3 returned Pf growth 96h 8.28µM, AMA1 RON2 block inactive, NS1 inh inactive, Pf growth 48h inconclusive, HCV inhibitor inconclusive and SARS PLP yeast inactive.
Screening COc1ccc(OC)c(NC2c3ccccc3C(=O)N2Cc2ccc3c(c2)OCO3)c1 (configuration not stated) returned Pf growth 96h inconclusive, AMA1 RON2 block 15.8µM, NS1 inh inactive, HCV inhibitor inactive and SARS PLP yeast inactive.
For O=C(Nc1cccc(O)c1)C1CC(c2ccc(Cl)cc2)=NO1 (configuration not stated) the results were Pf growth 96h inactive, AMA1 RON2 block inactive, NS1 inh inactive, Pf growth 48h inactive, HCV inhibitor inactive and SARS PLP yeast inactive.
Screening Cc1ccc(C)c(N2C(=O)C3C4C=CC(CC4)C3C2=O)c1 (configuration not stated) returned Pf growth 96h inactive, AMA1 RON2 block inactive, NS1 inh inactive, Pf growth 48h inconclusive, HCV inhibitor inactive and SARS PLP yeast inactive.
`CCSc1nnc(NC(=O)c2ccccc2C)s1` gave Pf growth 96h inconclusive, AMA1 RON2 block inactive, Pf growth 48h inactive, HCV inhibitor inactive and SARS PLP yeast inactive.
`Oc1cc(Br)ccc1C=Nc1ccc(N2CCCCC2)cc1` gave Pf growth 96h 8.28µM, AMA1 RON2 block inactive, NS1 inh inactive, Pf growth 48h 8.28µM, HCV inhibitor inactive and SARS PLP yeast inactive.
`O=C(OCCN1CCCCC1)C1(c2ccccc2)CCCC1` gave Pf growth 96h inactive, AMA1 RON2 block inactive, NS1 inh inactive, Pf growth 48h inactive, HCV inhibitor inactive and SARS PLP yeast inactive.
For O=C1OC[C@H](Cc2ccc3c(c2)OCO3)/C1=C\c1ccc2c(c1)OCO2 the results were Pf growth 96h inactive, AMA1 RON2 block inactive, Pf growth 48h inactive, HCV inhibitor inconclusive and SARS PLP yeast inactive.
Screening CCN(CC(=O)Nc1ccc(NC(C)=O)cc1)C(=O)c1oc2ccccc2c1C returned Pf growth 96h inactive, AMA1 RON2 block inactive, Pf growth 48h inactive, HCV inhibitor inactive and SARS PLP yeast inactive.
`COCC1CCCN(C(=O)c2ccc3oc(Cc4ccc(Cl)cc4)nc3c2)C1` (configuration not stated) gave Pf growth 96h inactive, AMA1 RON2 block inactive, NS1 inh inactive, Pf growth 48h inconclusive, HCV inhibitor inactive and SARS PLP yeast inactive.
